Source: PubChem BioAssay (Tox21)
Values joined by “and” are separate entries in the source; they are usually repeats but may differ in a detail not shown here. Equal entries are not always repeated. Records with an inconclusive call do not appear. Entries that show only a call come without a potency. Some structures have more than one record in an assay (separate samples or runs), and their calls can disagree. Active and inactive are the calls of the source. Unless noted, the call rests on the fitted dose curve; in most records, active means well fitted curve in the direction sought with a large enough effect in the repeat runs; inconclusive means weak or mixed curves; inactive means no such curve, though single readings can be large; an effect the other way counts as inactive or inconclusive.

Columns and labels:
[1] = qHTS RealTime-Glo MT Cell Viability Assay in HepG2 cells - 24 hour (AID 1224867); further: nearly all actives have a fitted effect of over 50% in size; further: potency means the concentration at half of the fitted maximal effect
Outline: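 Luminescence read-out: viable HepG2 cells reduce a prosubstrate to a NanoLuc substrate, giving a signal proportional to live cell number. Reads taken at 0, 8, 16, 24, 32 and 40 h of compound exposure at 37 C.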

[2] = qHTS RealTime-Glo MT Cell Viability Assay in HEK293 cells - 32 hour (AID 1224868); further: nearly all actives have a fitted effect of over 50% in size; further: potency means the concentration at half of the fitted maximal effect
Outline: (§1)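 Nonlytic real-time viability readout: viable cells convert prosubstrate to NanoLuc substrate, giving luminescence proportional to live cell number. HEK293, 600 cells/well, compound added after 5 h, continuous culture at 37 C.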

[3] = A CellTox Green Cytotoxicity Assay to monitor cytotoxicity in HEK293 cells - 0 hour (AID 1224869); further: nearly all actives have a fitted effect of over 50% in size
Outline: (§2)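 Homogeneous no-lysis format: HEK293 cell suspension mixed with CellTox Green reagent, seeded, incubated 5 h at 37 C/5% CO2, then dosed by pintool with compound in DMSO.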

[4] = qHTS RealTime-Glo MT Cell Viability Assay in HepG2 cells - 40 hour (AID 1224870); further: nearly all actives have a fitted effect of over 50% in size; further: potency means the concentration at half of the fitted maximal effect
Outline: (§3)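 HepG2 cells mixed with RealTime-Glo MT reagents (NanoLuc plus cell-permeant prosubstrate) were seeded at 600 cells/well, incubated 5 h at 37 C/5% CO2, then pinned with compounds in DMSO; nonlytic luminescence tracked viability during 40 h treatment.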

[5] = A CellTox Green Cytotoxicity Assay to monitor cytotoxicity in HEK293 cells - 40 hour (AID 1224871); further: nearly all actives have a fitted effect of over 45% in size; further: potency means the concentration at half of the fitted maximal effect
Outline: as §2

[6] = qHTS RealTime-Glo MT Cell Viability Assay in HEK293 cells - 16 hour (AID 1224872); further: nearly all actives have a fitted effect of over 50% in size; further: potency means the concentration at half of the fitted maximal effect
Outline: as §1

[7] = qHTS RealTime-Glo MT Cell Viability Assay in HepG2 cells - 8 hour (AID 1224873); further: nearly all actives have a fitted effect of over 55% in size; further: potency means the concentration at half of the fitted maximal effect
Outline: as §3

[8] = qHTS RealTime-Glo MT Cell Viability Assay in HEK293 cells - 40 hour (AID 1224874); settings: RealTime-Glo luminescence; max response: stronger effect = lower value; further: nearly all actives have a fitted effect of over 50% in size; further: potency means the concentration at half of the fitted maximal effect
Outline: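 Measured as luminescence from the same continuously cultured HEK293 wells at successive time points (0, 8, 16, 24, 32, 40 h) after compound addition. Reagent present from seeding; dosing at 5 h; incubation 37 C.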

[9] = qHTS assay to identify small molecule antagonists of the estrogen related receptor (ERR) signaling pathway from Tox21 library (AID 1224848); further: nearly all actives have a fitted effect of over 50% in size; further: potency means the concentration at half of the fitted maximal effect
Outline: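 Tox21 10K compounds in DMSO tested for ERR pathway antagonism in NTP's ERR cell line; 18 h, 37 C exposure; ONE-Glo luminescence.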

[10] = qHTS assay to identify small molecule agonists of the estrogen related receptor (ERR) signaling pathway from Tox21 library (AID 1224849; calls by dose curve; further: nearly all actives have a fitted effect of over 15% in size); settings: ERR reporter cell line, ONE-Glo luciferase, 18 h
Outline: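 Reporter cells (ERR, NTP source) treated with Tox21 10K compounds 18 h, 37 C. Readout: ONE-Glo luminescence, 30 min RT.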

| Compound | Potency [1] | Potency [2] | Potency [3] | Potency [4] | Potency [5] | Potency [6] | Potency [7] | max response [8] | Potency [9] | activity change, positive = activation ([10]; at 42.5 µM (top of the series)) | activity change, positive = activation ([10]; at 92.4 µM (top of the series)) | Potency [8] |
| --- | --- | --- | --- | --- | --- | --- | --- | --- | --- | --- | --- | --- |
| O=S(=O)(O)O | inactive | inactive | inactive | inactive | inactive | inactive | inactive | -2.52% (inactive) [middle of 6 runs] | – | – | – | – |
| C1CCC(NC2CCCCC2)CC1 | inactive | inactive | inactive | inactive | inactive | inactive | inactive | 3.03% (inactive) and 3.3% (inactive) and 2.02% (inactive) | – | – | – | – |
| CCC[N+]1(C)CCCCC1 | inactive | inactive | inactive | inactive and 24.6 µM (active) | inactive | inactive | inactive | -1.58% (inactive) and 7.15% (inactive) and 0.391% (inactive) | – | – | – | – |
| O=C(O)COc1ccc(Cl)cc1Cl | inactive | inactive | inactive | inactive | inactive | inactive | inactive | 5.16% (inactive) [middle of 6 runs] | – | – | – | – |
| CCCCn1cc[n+](C)c1 | inactive | inactive | inactive | inactive and 35.2 µM (active) | inactive | inactive | inactive | – | – | – | – | – |
| CNC | inactive | inactive | inactive | inactive | inactive | inactive | inactive | 5.34% (inactive) and 10.3% (inactive) | – | – | – | – |
| C[C@]12CCC(=O)C=C1CC[C@@H]1[C@@H]2CC[C@]2(C)C(=O)CC[C@@H]12 | inactive | 27.1 µM (active) and inactive | inactive | inactive | 48.2 µM (active) and inactive | 24.1 µM (active) and inactive | inactive | -20.4% (inactive) | 42.5 µM (active) and 54.5 µM (active) | -23.4% (inactive) | -46.4% (inactive) and -41% (inactive) | 24.1 µM (active) and 24.5 µM (active) |
| CCOP(=S)(OCC)Oc1ccc2c(C)c(Cl)c(=O)oc2c1 | inactive | 12.4 µM (active) and 43.6 µM (active) and inactive | inactive | inactive | inactive | 14 µM (active) and 43.6 µM (active) and inactive | inactive | -24.9% (inactive) | inactive | 25.6% (active) | -10.9% (inactive) and -28.3% (inactive) | 12.4 µM (active) and 43.6 µM (active) |
| COc1ccccc1N | inactive | inactive | inactive | inactive | inactive | inactive | inactive | 3.5% (inactive) [middle of 4 runs] | inactive | – | 8.48% (inactive) and 0.539% (inactive) and 1.9% (inactive) | – |
| O=C(O)CCl | inactive | inactive | inactive | inactive | inactive | inactive | inactive | 1.08% (inactive) and -1.37% (inactive) | inactive | – | 5.04% (inactive) and -0.191% (inactive) and -5.49% (inactive) | – |
| O=c1[nH]c(=O)n(Cl)c(=O)n1Cl | inactive | inactive | inactive | inactive | inactive | inactive | inactive | 3.74% (inactive) and 3.92% (inactive) and 2.88% (inactive) | inactive | – | 2.32% (inactive) and 2.59% (inactive) and 1.02% (inactive) | – |
| O=[N+]([O-])O | inactive | inactive | inactive | inactive | inactive | inactive | inactive | – | – | – | – | – |
| CCCC[n+]1ccc(C)cc1 | inactive | inactive | inactive | inactive | inactive and 21.8 µM (active) | 34.5 µM (active) and inactive | inactive | – | – | – | – | – |
| COCC(=O)N(c1c(C)cccc1C)C(C)C(=O)OC (stereo not drawn) | inactive | inactive | inactive | inactive | inactive | inactive | inactive | 7.37% (inactive) and 3.62% (inactive) and 0.316% (inactive) | inactive | 5.38% (inactive) | 1.31% (inactive) and 1.04% (inactive) | – |
| O=C(O)C(Cl)(Cl)Cl | inactive | inactive | inactive | inactive | inactive | inactive | inactive | 1.76% (inactive) and 3.09% (inactive) | – | – | – | – |
| CCCCCCCCCCCC(=O)O | inactive | inactive | inactive | inactive | inactive | inactive | inactive | 0.697% (inactive) and -0.0798% (inactive) and 0.587% (inactive) | – | – | – | – |
| CN(C)[C@@H]1C(=O)C(C(N)=O)=C(O)[C@@]2(O)C(=O)C3=C(O)c4c(O)cccc4[C@@](C)(O)[C@H]3[C@H](O)[C@@H]12 | inactive | inactive | inactive | inactive | inactive | inactive | inactive | 8.46% (inactive) [middle of 4 runs] | – | – | – | – |
| CCCCn1cc[n+](C)c1C | inactive | inactive | inactive | inactive and 22.1 µM (active) | inactive | inactive | inactive | -1.35% (inactive) [middle of 6 runs] | – | – | – | – |
| O=P1(N(CCCl)CCCl)NCCCO1 (stereo not drawn) | inactive | inactive | inactive | inactive | inactive | inactive | inactive | 4.44% (inactive) and 0.328% (inactive) and -5.68% (inactive) | inactive | -7.16% (inactive) | -1.25% (inactive) and 0.0597% (inactive) | – |
| COP(=O)(OC)OC=C(Cl)Cl | inactive | inactive | inactive | inactive | inactive | inactive | inactive | 12.8% (inactive) and 2.89% (inactive) and 15.7% (inactive) | – | – | – | – |
| CCCC[n+]1ccccc1 | inactive | inactive | inactive | inactive | inactive | inactive | inactive | – | – | – | – | – |
| CC(=O)[O][Hg][c]1ccccc1 | 1.72 µM (active) and 1.95 µM (active) and 1.07 µM (active) | 306 nM (active) and 977 nM (active) and 239 nM (active) | inactive | 1.93 µM (active) and 1.95 µM (active) and 1.07 µM (active) | 433 nM (active) and 1.1 µM (active) and 213 nM (active) | 344 nM (active) and 1.1 µM (active) and 268 nM (active) | 1.93 µM (active) and 1.74 µM (active) and 1.07 µM (active) | – | 2.15 µM (active) and 3.44 µM (active) and 5.96 µM (active) | -71% (inactive) | -80.3% (inactive) and -73.5% (inactive) | 306 nM (active) and 977 nM (active) and 213 nM (active) |
| CCCn1cc[n+](C)c1 | inactive | inactive | inactive | 49.4 µM (active) and inactive | inactive | inactive | inactive | 9.61% (inactive) and -4.66% (inactive) and 2.37% (inactive) | – | – | – | – |
| CCNc1nc(Cl)nc(NCC)n1 | inactive | inactive | inactive | inactive | inactive | inactive | inactive | -0.397% (inactive) and 5.74% (inactive) and 5.58% (inactive) | inactive | -12% (inactive) | -3.33% (inactive) and -18.8% (inactive) | – |
| CCC[N+]1(C)CCCC1 | inactive | inactive | inactive | inactive and 34.9 µM (active) | inactive | inactive | inactive | – | – | – | – | – |
| CCCC[n+]1cccc(C)c1 | inactive | inactive | inactive | inactive and 49.6 µM (active) | inactive | inactive | inactive | 7.15% (inactive) [middle of 6 runs] | – | – | – | – |
| COP(=O)(OC)C(O)C(Cl)(Cl)Cl (stereo not drawn) | inactive | inactive | inactive | inactive | inactive | inactive | inactive | -4.55% (inactive) and 3.86% (inactive) | inactive | 0.23% (inactive) | -17% (inactive) and -12.3% (inactive) | – |
| O=[N+]([O-])c1ccccc1O | inactive | inactive | inactive | inactive | inactive | inactive | inactive | 3.7% (inactive) and -2.87% (inactive) and 7.99% (inactive) | inactive | – | 2.74% (inactive) and 26.9% (inactive) and 8.3% (inactive) | – |
| O=c1nc(O)n(Cl)c(=O)n1Cl | inactive | inactive | inactive | inactive | inactive | inactive | inactive | 3.95% (inactive) and 2.22% (inactive) | inactive | – | 9.16% (inactive) and 1.98% (inactive) and 3.37% (inactive) | – |
| O=C(O)c1ccccc1O | inactive | inactive | inactive | inactive | inactive | inactive | inactive | 2.39% (inactive) [middle of 5 runs] | – | – | – | – |
